ALDH1A1 block: inhibitors of human aldehyde dehydrogenase 1A1; P00352; Purified ALDH1A1, NADH fluorescence, propionaldehyde substrate; AID 1030; Potency, µM (top dose mostly 75.3 µM), for the others: at the highest dose activity, negative = inhibition, hits mostly inhibitors; 220,000 compounds, 7.3% hits; active = well fitted inhibition curve with a large enough effect, not every such curve was filed as active; inconclusive = small, poorly fitted or top-dose-only effect, or another doubt; inactive = no such curve, though single readings can be large or run the other way;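 also: potency is read from the fitted curve at half-maximal effect; plate controls were no enzyme wells and a reference inhibitor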
NPSR antagonist: neuropeptide S receptor (human) antagonism, cAMP; Q6W5P4; 220,000 compounds, 1% hits; CHO-NPSR cells, cAMP TR-FRET, antagonist mode; Potency, µM (highest dose often 38.3 µM), for inactives: top-dose activity change, negative = inhibition, actives largely listed as inhibitors; also: potency is read from the fitted curve at half-maximal effect; nearly all actives have a fitted effect of over 50% in size
Target sequence (Q6W5P4 whole entry, looked up): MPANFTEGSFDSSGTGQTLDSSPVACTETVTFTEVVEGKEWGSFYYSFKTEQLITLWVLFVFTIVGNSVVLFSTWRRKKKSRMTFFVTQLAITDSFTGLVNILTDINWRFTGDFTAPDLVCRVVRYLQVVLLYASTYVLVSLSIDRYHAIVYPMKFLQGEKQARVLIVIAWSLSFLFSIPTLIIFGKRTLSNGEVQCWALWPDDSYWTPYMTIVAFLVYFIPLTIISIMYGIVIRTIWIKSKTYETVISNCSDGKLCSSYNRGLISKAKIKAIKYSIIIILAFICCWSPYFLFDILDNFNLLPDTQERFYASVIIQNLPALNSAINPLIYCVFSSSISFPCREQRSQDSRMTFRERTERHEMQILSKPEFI
12-hLO inh: inhibitors of human 12-lipoxygenase (ALOX12); AID 1452; purified 12-hLO, xylenol orange hydroperoxide absorbance; 150,000 compounds, 0.12% hits; Potency, µM (series often up to 57.1 µM), without a hit: top-dose activity change, negative = inhibition, usual class: inhibitors; P18054; also: potency is read from the fitted curve at half-maximal effect; nearly all actives have a fitted effect of over 55% in size
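Xylenol orange chromogenic assay: hydroperoxide from 12hLO oxidises Fe(II), giving red-shifted Fe(III)-XO absorbance. Conditions: 150 nM enzyme, 40 uM arachidonic acid, 25 mM Hepes pH 7.0, 0.01% Triton X-100, 30 min, room temperature.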
HPGD block: inhibitors of human 15-hydroxyprostaglandin dehydrogenase (HPGD) | P15428 | Potency, µM, without a hit: top-dose activity change, negative = inhibition, usual class: inhibitors | purified HPGD, NADH fluorescence kinetic, PGE2 substrate | 150,000 compounds, 4.3% hits; active = well fitted inhibition curve with a large enough effect, not every such curve was filed as active; inconclusive = small, poorly fitted or top-dose-only effect, or another doubt; inactive = no such curve, though single readings can be large or run the other way; also: potency is read from the fitted curve at half-maximal effect
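NADH formation kinetics: reaction with 30 uM PGE2 and 1 mM NAD+ (final), 20 nM enzyme, Tris-HCl pH 8 with Tween 20, after 15 min compound preincubation at room temperature. Fluorescence change, last versus first of five reads.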
IMPase inh: cell-permeable inhibitors of inositol monophosphatase (IMPase) | CHO-M1 cells, IP1 accumulation, HTRF TR-FRET ratio | 120,000 tested, under 10 active | inhibition (IP1 accumulation), % at 46.1 µM; active = well fitted curve in the direction sought with a large enough effect in the signal ratio, not every such curve was filed as active; inconclusive = small, poorly fitted or top-dose-only effect, or a change in a side signal; inactive = no such curve, though single readings can be large or run the other way; the % refers to the signal ratio;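 also: cells stimulated with carbachol in lithium chloride buffer; plate controls were DMSO basal wells for no effect and reference inhibitor wells for full effect; higher means more IMPase inhibition seen as more IP1 and lower FRET ratio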
Target sequence (P97697 whole entry, looked up): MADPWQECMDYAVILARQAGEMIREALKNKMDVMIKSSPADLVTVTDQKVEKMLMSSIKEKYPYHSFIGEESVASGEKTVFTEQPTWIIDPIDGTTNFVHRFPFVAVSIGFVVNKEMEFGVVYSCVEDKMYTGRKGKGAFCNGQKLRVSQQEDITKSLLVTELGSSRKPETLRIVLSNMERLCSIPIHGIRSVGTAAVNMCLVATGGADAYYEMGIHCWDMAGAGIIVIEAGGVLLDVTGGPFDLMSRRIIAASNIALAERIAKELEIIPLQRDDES
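Cellular IMPase inhibition is scored as a rise in cytosolic IP1, detected by competitive TR-FRET between d2-labelled IP1 and a europium anti-IP1 antibody. M1-expressing CHO cells were stimulated with carbachol for 30 min at 37C, with lithium (50 mM LiCl) present in the buffer.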
IMPase Li inh: IMPase inhibition in cells with lithium potentiation | CHO-M1 cells, IP1 TR-FRET (IP-One), carbachol + lithium | Potency, µM (doses to about 59.4 µM), for inactives: at the top dose activity, negative = IMPase inhibition, actives largely listed as inhibitors | 210,000 compounds, 0.35% hits | AID 1457;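 also: IP1 builds up when IMPase is blocked and the TR-FRET signal falls; potency is read from the fitted curve at half-maximal effect; plate controls were basal vehicle for no effect and high inhibitor control for full effect; nearly all actives have a fitted effect of over 50% in size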
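IP1 accumulation measured by competitive TR-FRET in lysed CHO-M1 cells after 30 min compound exposure at 37C, with a small lithium addition to potentiate weak responses. Hill-equation AC50 from ratio and donor-channel data.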
* = called active by the depositor; u = inconclusive; x = no result given; [ ] = another dose, or the depositor's remark. An excerpt weighted towards active compounds, which were near 8.9% of everything screened. Unless noted, calls follow the shape of the dose curve; as a rule, active = well fitted curve in the direction sought with a large enough effect; inconclusive = small, poorly fitted or top-dose-only effect, or another doubt; inactive = no such curve, though single readings can be large; an effect the other way counts as inactive or inconclusive. Unless noted, % is scaled to controls: 0 for no effect and ±100 for the full control effect.

SMILES | ALDH1A1 block | NPSR antagonist | 12-hLO inh | HPGD block | IMPase inh | IMPase Li inh
O=C(CSCc1c(F)cccc1Cl)NCc1ccco1 | u | -5%[46.1 µM] | -2% | 14µM* | 6 | 8%
Nc1nnc(CSCc2ccc(F)cc2)s1 | 10µM* | -2%[46.1 µM] | -8% | 22µM* | 3 | -3%[38.3 µM]
O=C(Nc1cccc(F)c1)N1CCC2(CC1)CCN(C(=O)c1cccc(F)c1)CC2 | -14% | x | 4% | -8% | x | -2%
N#C/C(=C/c1ccc(N2CCOCC2)o1)C(=O)NC1CCCCC1 | 6.3µM* | 42% | x | x | x | 20%
COc1ccccc1-n1cnc2cc(C(=O)NC3CCCC3)ccc21 | 3% | u | 2% | 16µM* | -10 | 14%
COc1ccccc1N=Cc1c(C)[nH]n(-c2ccc(C)cc2C)c1=O | u | -8% | x | x | x | 7%
O=c1c(Cl)c(NCC2CCCO2)cnn1C12CC3CC(CC(C3)C1)C2 (configuration not stated) | 18µM* | -5% | x | x | x | 12%
Cc1cccc(NC(=O)c2ccccc2NC(=O)C2CCCCC2)c1C | u | u | -28% | 2.5µM* | -12 | -15%[38.3 µM]
CC1CC(C)CN(C(=O)C2CCC(CNc3c(N4CCCCC4)c(=O)c3=O)CC2)C1 (configuration not stated) | x | 0% | x | x | x | x
Cc1nnc(SCc2nc3sc(C(=O)O)c(C)c3c(=O)[nH]2)s1 | 20µM* | -16% | x | x | x | x
O=C(NCCCn1ccnc1)/C(=C/c1cccnc1)NC(=O)c1ccco1 | x | 10% | x | x | x | x
CSC1=C(C#N)C(c2ccccc2Cl)C(C(=O)c2cccs2)C(O)(C(F)(F)F)N1 (configuration not stated) | -8% | -14% | -4% | 2% | x | 5%
CCOC(=O)CN1C(=O)S/C(=C/c2ccc(N3CCCCC3)o2)C1=O | 25µM* | -14%[46.1 µM] | -5% | -8% | 1 | -3%[38.3 µM]
Cc1cc(C)c(COCc2cc(/C=N/O)c(C)cc2C)cc1/C=N/O | 23% | u | -6% | 14µM* | 3 | 46%[38.3 µM]
O=C(c1ccccc1)c1nc2ccccc2[nH]c1=O | 3% | -13%[46.1 µM] | -3% | 25µM* | 2 | -16%[38.3 µM]
CCC(CC)c1nnc(NC(=O)Cc2ccccc2[N+](=O)[O-])s1 | 20µM* | 9% | x | x | x | 7%
Cc1nc(SC(C(N)=O)c2ccccc2)c(C#N)c(C)c1C (configuration not stated) | x | -18% | x | x | x | x
CCCN1C(=O)S/C(=C\c2ccc(N3CCOCC3)cc2C)C1=O | 1.6µM* | -27%[46.1 µM] | -3% | -11% | 2 | 5%[38.3 µM]
Cc1ncc([N+](=O)[O-])n1CCOC(=O)NC(NCc1ccccc1)C(Cl)(Cl)Cl (configuration not stated) | 4% | -10%[46.1 µM] | 4% | -6% | -7 | -13%[38.3 µM]
COc1ccc(CCNC(=O)C23CN(Cc4ccccc4)CC2C(c2cccc([N+](=O)[O-])c2)=NO3)cc1 (configuration not stated) | 8.9µM* | -1%[46.1 µM] | -1% | -25% | 13 | -2%
O=C(Nc1ccc2oc(=O)ccc2c1)c1ccc(-c2ccccc2[N+](=O)[O-])o1 | x | 4% | x | x | x | x
CCOC(=O)c1cc(NC(=O)c2ccccc2)c(=O)oc1C(F)(F)F | -3% | 6% | x | x | x | 10%
COc1ccc(-c2noc(CCC(=O)NCC3CCCO3)n2)cc1 (configuration not stated) | x | -4%[7.67 µM] | x | x | x | x
COC(=O)c1ccc(=O)n(Cc2ccco2)c1 | -13% | 9% | 1% | -7% | -8 | 8%
CC(C)(C)C1=CC(=O)C(=O)C(C(C)(C)C)=C1 | 2.8µM* | u | -9% | 4µM* | x | 7%
SMILES | ALDH1A1 block | NPSR antagonist | 12-hLO inh | HPGD block | IMPase inh | IMPase Li inh
COc1ccc(C(=O)N/N=C(\C)c2ccc3c(c2)C2C=CCC2C(c2ccccc2)N3)cc1 (configuration not stated) | 11µM* | -1% | u | -23% | -4 | 13%
O=C(/C=C(\c1ccc(Cl)cc1)n1cncn1)c1ccc(Cl)cc1 | 2.2µM* | -27%[46.1 µM] | -3% | -24% | 8 | 17%[38.3 µM]
COC(=O)c1c(-c2cc(C)ccc2C)csc1NC(=O)C1CC=CCC1C(=O)O (configuration not stated) | 4% | -37% | x | x | x | -3%
CCOc1ccccc1NC(=O)c1c(NC(=O)C(C)Oc2cccc(Cl)c2)sc2c1CCCCC2 (configuration not stated) | x | x | x | x | -15 | x
CCCCN1C(=O)C(O)(CC(=O)c2ccc(C)cc2C)c2cc(Br)ccc21 (configuration not stated) | x | x | x | x | 12 | x
COCCCNC(=O)CSc1nc2ccccc2c(=O)n1CCC(=O)NCCc1ccc(OC)c(OC)c1 | u | 8% | x | x | x | -2%
O=C(c1ccccc1)c1nc2ccccc2n(CCCn2c(=O)c(C(=O)c3ccccc3)nc3ccccc32)c1=O | 11µM* | -29%[46.1 µM] | -13% | -2% | 2 | -23%[38.3 µM]
CS(=O)(=O)Nc1cccc(-c2cncnc2-n2ccnc2)c1 | u | x | x | x | x | 1%
Cc1cccc(Cc2nnc(CCC(=O)NCc3cn4ccccc4n3)o2)c1 | -3% | -29% | x | x | x | 11%
CCN1C(=O)S/C(=C\c2ccc(N3CCOCC3)cc2C)C1=O | -15% | -16%[46.1 µM] | -6% | x | 6 | x
Clc1ccc(C2CC(c3cccs3)n3ncnc3N2)cc1 (configuration not stated) | x | -15% | x | x | x | x
CCc1ccc(-c2csc3[n+]2CCN3C(C)=O)cc1 | u | -8%[46.1 µM] | -20% | 14µM* | 0 | 26%[38.3 µM]
CCc1ccc(/C=C\C(=O)N2CCc3ccccc3C2)cc1 | 1% | -28%[46.1 µM] | -7% | 11µM* | 0 | 16%[38.3 µM]
O=C(/C=C/Nc1ccc(F)cc1F)c1cccs1 | 2.4µM* | 22% | 1% | u | -10 | -4%
Cc1cc(C)cc(C(=O)N2CC(C)OC(C)C2)c1 (configuration not stated) | u | u | 4% | -11% | 5 | -12%[38.3 µM]
COCCN(C(=O)Cc1cccs1)c1nnc(-c2ccncc2)s1 | 13µM* | -20%[46.1 µM] | -9% | -5% | 0 | 24%[38.3 µM]
COc1ccc(C(C(=O)NC(C)(C)C)N(Cc2ccco2)C(=O)CCC(=O)Nc2cc(C)on2)cc1 (configuration not stated) | 5% | -2%[46.1 µM] | -2% | 1% | -3 | 34%[38.3 µM]
CCc1nc2scc(-c3cccs3)c2c(=O)o1 | u | -6%[46.1 µM] | 1% | -25% | -7 | -9%
CCOC(=O)C1(CC2CC2)CCN(Cc2ccc3cccc(F)c3n2)CC1 | -6% | 51% | x | x | x | 30%
CCOc1ccc(NC(=S)Nc2cccc3cnccc23)cc1 | 32µM* | 5% | -9% | -15% | 3 | 3%
C#CCn1c(=O)c2c(ncn2C)n(C)c1=O | -3% | 5%[46.1 µM] | 2% | -8% | -8 | -8%
Cc1ccc(OCCCCN2CCCC(C)C2)c([N+](=O)[O-])c1 (configuration not stated) | 32µM* | 4% | x | x | x | 10%

High-throughput results (PubChem BioAssay)
